Molecules are shown by their SMILES. Several values for one entry are separate records, joined by “and”; a condition that tells them apart may be missing. Equal values may be shown once. Records with an inconclusive call do not appear. Where a structure was tested more than once in an assay, its records may differ in their call. Activity calls are given as the source filed them. Rule for the calls, unless noted: active = hit-call score of the fitted dose curve at least 0.9, where 1 is the maximum; inactive = score below 0.9.

Assay [1] deals with Nucleoli Translocation, AR (gene 367) (UniProt P10275). Put plainly: UPITT_HCI_U2OS_AR_TIF2_Nucleoli_Agonist: University of Pittsburgh U2OS Androgen Receptor-Transcriptional Intermediary Factor 2 (AR-TIF2) Agonism High Content Imaging Assay for Nucleoli Translocation (AID 2283998; active = hit-call score of the fitted dose curve at least 0.9, where 1 is the maximum). In a few lines: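 Cells express human AR fused to red fluorescent protein and TIF2 fused to GFP. Red fluorescence in the nucleolar region was quantified by high-content imaging and fitted as gain-of-signal against a DMSO baseline. Compounds were tested at 0.195 to 50 uM final (0.5% DMSO).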

In assay [2] the target is Ratio of Nucleoli Translocation and Cytoplasm, AR (gene 367) (UniProt P10275). Put plainly: UPITT_HCI_U2OS_AR_TIF2_Nucleoli_Cytoplasm_Ratio_Antagonist: University of Pittsburgh U2OS Androgen Receptor-Transcriptional Intermediary Factor 2 (AR-TIF2) Antagonism High Content Imaging Assay for Ratio of Nucleoli Translocation and Cytoplasm (AID 2283999; active = hit-call score of the fitted dose curve at least 0.9, where 1 is the maximum;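 note: antagonists lower the DHT-driven ratio of nucleolar to cytoplasmic red signal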). The procedure, abridged:
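Read-out is the ratio of nucleolar to cytoplasmic AR-RFP fluorescence, imaged by high-content microscopy in U2OS cells coexpressing TIF2-GFP. Single-point 20 uM screen, triplicate confirmation, then 0.195–50 uM dose response; activity referenced to DHT baseline.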

Assay [3] shares this target. Put plainly: UPITT_HCI_U2OS_AR_TIF2_Nucleoli_Cytoplasm_Ratio_Agonist: University of Pittsburgh U2OS Androgen Receptor-Transcriptional Intermediary Factor 2 (AR-TIF2) Agonism High Content Imaging Assay for Ratio of Nucleoli Translocation and Cytoplasm (AID 2284000; active = hit-call score of the fitted dose curve at least 0.9, where 1 is the maximum;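 note: hits raise the red nucleolar to cytoplasm ratio above vehicle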). The procedure, abridged:
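Compounds tested at 20 uM final in primary screen (0.2% DMSO) and 0.195-50 uM final in dose-response (0.5% DMSO). Imaging of human U2OS cells bearing RFP-AR and GFP-TIF2; endpoint is nucleoli/cytoplasm red signal ratio, positive direction relative to DMSO.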

Assay [4] in a line: CCTE_Harrill_HTTr_Viability_MCF7: CCTE's 6-hour Cell Viability Assessment for the High-Throughput Transcriptomics (HTTr) Platform, in MCF-7 cells cultured in DMEM + 10% fetal bovine serum, Harrill Lab (AID 2284010). In a few lines: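 PI exclusion, high-content imaging; 8-pt dilution series, 6 h exposure; bidirectional fit vs DMSO (neg. ctrl/baseline); gain of signal = loss of membrane integrity.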

Assay [5] in a line: CCTE_Simmons_MITO_basal_resp_rate: CCTE's HepG2 Seahorse XF Respirometric Screening Assay at Basal Respiratory State, Simmons Lab (AID 2284001). Particulars: actives raise or lower the signal. In a few lines:
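Basal-phase OCR in HepG2 cells, read at 6-min intervals across a 72-min run, with test compound injected at 125 nM–100 uM final (7 points). Fitted both directions against DMSO; three biological replicates per concentration.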

A short description of assay [6]: CCTE_Simmons_MITO_max_resp_rate: CCTE's HepG2 Seahorse XF Respirometric Screening Assay at Maximal Respiratory State [uncoupled], Simmons Lab (AID 2284002). Particulars: actives raise or lower the signal. In a few lines: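 HepG2 oxygen consumption was read on a Seahorse XF96 after FCCP uncoupler injection, following test compound injection; 7 concentrations, 125 nM–100 uM final, three biological replicates. Bidirectional fitting against DMSO vehicle baseline.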

Assay [7] can be described thus: CCTE_Simmons_MITO_inhib_resp_rate: CCTE's HepG2 Seahorse XF Respirometric Screening Assay at Inhibited Respiratory State [full ETC block], Simmons Lab (AID 2284006). Particulars: actives raise or lower the signal. In a few lines: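 OCR read-out in the inhibited phase following rotenone/antimycin A, after compound and FCCP injections, in HepG2 cells. Seven concentrations (125 nM to 100 uM final), three biological replicates, 6-min cycles over 72 min; DMSO baseline.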

Assay [8] can be described thus: CCTE_Simmons_MITO_viability: CellTiter-Glo Viability Assessment for CCTE's HepG2 Seahorse XF Respirometric Screening Assay [post-hoc], Simmons Lab (AID 2284007; active = hit-call score of the fitted dose curve at least 0.9, where 1 is the maximum;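 for AC50: cells exposed to chemical for 90 min before the ATP read; actives lower ATP signal relative to DMSO baseline meaning reduced viability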). The procedure, abridged:
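Luciferase-coupled ATP luminescence, single endpoint. HepG2, post-respirometry. Compound 125 nM–100 uM final, 7 conc., 90 min. n=3 biological, technical singles. DMSO vehicle/baseline; dichlone 10 nM–100 uM, 8 conc., as positive control.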
In general terms: Cellular ATP, detected with luciferase, serves as a proxy for viable cell number.

A short description of assay [9]: CCTE_Shafer_MEA_acute_spike_number: CCTE's Neural Acute Assay for Total Number of Spikes, Shafer Lab (AID 2284008).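 For AC50: curve fitted for decrease in spike count so AC50 reflects inhibitors.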 The procedure, abridged:
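Primary rat cortical neurons on 16-electrode MEA wells; on DIV 13 or 15, 40-min baseline then 40-min recording with compound (0.03-40 uM) at 37 C. Spikes detected at 8x rms noise; percent change versus baseline, DMSO as negative control.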

Assay [10] can be described thus: CCTE_Shafer_MEA_acute_firing_rate_mean: CCTE's Neural Acute Assay for Mean Firing Rate, Shafer Lab (AID 2284009).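 Note: analyzed for loss of signal so actives lower firing rate relative to DMSO.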 In a few lines: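 Primary rat cortical neurons on 16-electrode MEA wells were exposed on DIV 13 or 15 to compound (0.03-40 uM). Spike counts per recording time, averaged over electrodes, were compared between 40-min baseline and 40-min post-exposure recordings as percent change.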

Nucleoli Translocation, AR (gene 367), sequence (P10275 whole entry, looked up, the tested form may be a part): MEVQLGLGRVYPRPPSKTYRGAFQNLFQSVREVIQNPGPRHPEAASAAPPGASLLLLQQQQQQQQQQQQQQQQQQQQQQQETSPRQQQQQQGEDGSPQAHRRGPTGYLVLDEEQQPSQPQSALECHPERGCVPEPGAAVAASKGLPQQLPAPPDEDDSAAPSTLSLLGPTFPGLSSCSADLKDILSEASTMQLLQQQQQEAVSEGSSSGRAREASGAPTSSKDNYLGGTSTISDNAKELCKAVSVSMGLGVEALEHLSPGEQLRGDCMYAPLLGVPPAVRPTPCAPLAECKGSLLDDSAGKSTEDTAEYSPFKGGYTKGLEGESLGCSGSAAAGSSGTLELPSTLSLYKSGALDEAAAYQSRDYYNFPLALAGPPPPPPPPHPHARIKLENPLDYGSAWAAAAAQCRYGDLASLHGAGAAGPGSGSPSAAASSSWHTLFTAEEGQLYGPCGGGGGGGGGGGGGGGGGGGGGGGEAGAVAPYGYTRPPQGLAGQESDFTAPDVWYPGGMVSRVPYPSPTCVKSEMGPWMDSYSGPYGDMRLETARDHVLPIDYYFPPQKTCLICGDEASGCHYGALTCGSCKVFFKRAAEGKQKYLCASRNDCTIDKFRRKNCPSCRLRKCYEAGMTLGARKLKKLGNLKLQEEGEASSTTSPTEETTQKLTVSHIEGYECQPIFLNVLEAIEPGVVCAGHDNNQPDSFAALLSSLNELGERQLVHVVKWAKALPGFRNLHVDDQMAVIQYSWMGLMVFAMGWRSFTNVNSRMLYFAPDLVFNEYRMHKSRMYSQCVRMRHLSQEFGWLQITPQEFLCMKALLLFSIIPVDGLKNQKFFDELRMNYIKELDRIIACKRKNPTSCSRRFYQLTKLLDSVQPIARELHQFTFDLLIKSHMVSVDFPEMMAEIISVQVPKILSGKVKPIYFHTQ
Ratio of Nucleoli Translocation and Cytoplasm, AR (gene 367), sequence (P10275 whole entry, looked up): as the sequence (P10275 whole entry, looked up, the tested form may be a part) above

`Cc1cc(Cl)ccc1OCC(=O)O`: the result in assay [1], in assay [2], in [3] and in assay [4] was inactive.

Broadly, the AC50 is the midpoint of the concentration-response curve, whichever way the signal moves. With `OC(c1ccc(Cl)cc1)(c1cncnc1)c1ccccc1Cl` (stereo not drawn), the call in [5], in [6], in assay [7], in assay [8] and in assay [4] was inactive. Moreover, the concentration at half-maximal activity (AC50) in assay [9] is 792 nM (active); in [10], 803 nM (active).

With `CO/C=C(/C(=O)OC)c1ccccc1Oc1cc(Oc2ccccc2C#N)ncn1`, the outcome in assay [2], in [8], in assay [9], in [10] and in [4] was inactive. The AC50 is 9.66 µM (active) and 9.17 µM (active) in assay [5]; 6.48 µM (active) and 5.12 µM (active) in assay [6]; 17.9 µM (active) and 8.88 µM (active) in [7].

Regarding `CCOC(=O)CC(SP(=S)(OC)OC)C(=O)OCC` (stereo not drawn), the concentration at half-maximal activity (AC50) in assay [2] was 69.2 µM (active). The outcome in assay [3] and in assay [4] was inactive.

With `O=C(Nc1ccccc1)Nc1ccnc(Cl)c1`, the AC50 in assay [1] was 84.5 µM (active); in assay [5] it was 72.3 µM (active); in assay [6] it was 50 µM (active). Besides, the outcome in assay [2], in [3], in [7], in assay [8] and in assay [4] was inactive.

For `CS/C(C)=N/OC(=O)N(C)SN(C)C(=O)O/N=C(\C)SC`, the half-maximal activity concentration (AC50) is 70.8 µM (active) in assay [1], 13.8 µM (active) in assay [2] and 84.1 µM (active) in [3]. For the same molecule, the result in [9], in [10] and in [4] was inactive.

For the molecule `COc1nc(NC(C)C)nc(NC(C)C)n1`, the AC50 in assay [5] is 32.6 µM (active). The molecule was classed as inactive in assay [6], in [7], in assay [8] and in [4].

Regarding `CC(C)(C)c1ccc(CSc2cnn(C(C)(C)C)c(=O)c2Cl)cc1`, the concentration at half-maximal activity (AC50) was 0.96 µM (active) in assay [5]; 0.655 µM (active) in assay [6]; 0.359 µM (active) in [7]; 0.411 µM (active) in [8]; 24.9 nM (active) in assay [9]; 24.9 nM (active) in assay [10]. Besides, in [4], the outcome was inactive.

`C=CCC1=C(C)C(OC(=O)C2C(C=C(C)C)C2(C)C)CC1=O` (stereo not drawn): the AC50 in assay [5] was 34.7 µM (active) and 46.9 µM (active); in assay [6], 36.2 µM (active) and 53.5 µM (active); in assay [7] it was 26 µM (active) and 42.3 µM (active); in assay [8], 5.17 µM (active). The molecule was called inactive in assay [8], in [9], in [10] and in [4].

`N#Cc1nn(-c2c(Cl)cc(C(F)(F)F)cc2Cl)c(N)c1S(=O)C(F)(F)F` (stereo not drawn): the molecule was classed as inactive in assay [1], in [2], in [3], in assay [5], in assay [6] and in assay [7]. Also, the call in assay [8] and in [4] was inactive. In addition, the concentration at half-maximal activity (AC50) was 10.3 µM (active) and 9.11 µM (active) in assay [9]; 10.3 µM (active) and 9.11 µM (active) in assay [10].

On to `CC1COC(Cn2cncn2)(c2ccc(Oc3ccc(Cl)cc3)cc2Cl)O1` (stereo not drawn), for which the AC50 is 6.1 µM (active) in assay [5]; 6.64 µM (active) in assay [6]; 6.05 µM (active) in assay [7]; 3530 nM (active) in assay [9]; 3530 nM (active) in assay [10]. The molecule was called inactive in assay [8] and in assay [4].

On to `CON(C)C(=O)Nc1ccc(Cl)c(Cl)c1`, for which the concentration at half-maximal activity (AC50) in assay [5] is 26.8 µM (active). For the same molecule, the molecule was called inactive in assay [6], in assay [7], in assay [8], in [9], in [10] and in [4].

Take `COP(=S)(OC)Oc1nc(Cl)c(Cl)cc1Cl`: the outcome in assay [5], in [6], in assay [7], in assay [9], in assay [10] and in assay [4] was inactive. In addition, in assay [8], the AC50 is 19.8 µM (active).

As to `N#Cc1cc(Br)c(O)c(Br)c1`, the result in [3], in assay [6], in [7] and in [4] was inactive. The figures for the AC50 in assay [5] and in assay [8] were 9.69 µM (active) and 10.8 µM (active), respectively.

Consider `CCCN(CCC)c1c([N+](=O)[O-])cc(S(N)(=O)=O)cc1[N+](=O)[O-]`, for which the AC50 in assay [5] was 30.7 µM (active); in assay [6], 34 µM (active); in [9], 4910 nM (active); in assay [10], 4910 nM (active). The call in assay [5], in [6], in assay [7], in assay [8] and in assay [4] was inactive.

For `CCCCNC(=O)n1c(NC(=O)OC)nc2ccccc21`, the call in assay [1], in [3] and in assay [4] was inactive.

`CC(C)Oc1cc(-n2nc(C(C)(C)C)oc2=O)c(Cl)cc1Cl`: the molecule was called inactive in assay [1], in [2], in assay [3], in [5], in assay [6] and in assay [7]. Further, the molecule was classed as inactive in assay [8], in assay [9], in assay [10] and in [4].

For `Cc1ccc(-c2c(Cl)nc(C#N)n2S(=O)(=O)N(C)C)cc1`, the outcome in assay [1], in assay [2], in assay [7], in assay [8], in assay [9] and in assay [10] was inactive. Besides, the outcome in assay [4] was inactive. Further, the AC50 is 0.982 µM (active) in assay [5] and 34 µM (active) in assay [6].

As to `CCCC1COC(Cn2cncn2)(c2ccc(Cl)cc2Cl)O1` (stereo not drawn), the AC50 is 92.8 µM (active) in [1]; 89.2 µM (active) in [3]; 18.4 µM (active) in assay [5]; 33.7 µM (active) in assay [6]; 26.5 µM (active) in [8]. Moreover, the outcome in [2], in [7], in [9], in assay [10] and in [4] was inactive.

For the molecule `COC(=O)N(OC)c1ccccc1COc1ccn(-c2ccc(Cl)cc2)n1`, the AC50 in assay [5] is 2.05 µM (active); in assay [6], 1.7 µM (active); in assay [7], 1.69 µM (active); in assay [9] it was 78.1 nM (active); in [10], 78.3 nM (active). Besides, the outcome in assay [8] and in assay [4] was inactive.

Take `CCON=C(CC)C1=C(O)CC(c2c(C)cc(C)cc2C)CC1=O` (stereo not drawn): the result in [2] and in [4] was inactive.

In the case of `N#CC(CCc1ccc(Cl)cc1)(Cn1cncn1)c1ccccc1` (stereo not drawn), the outcome in assay [1], in assay [2], in assay [3], in assay [5], in [6] and in assay [7] was inactive. Moreover, the call in assay [8], in assay [9], in assay [10] and in assay [4] was inactive.

(Values after PubChem BioAssay (EPA / NIEHS).)
